Among all 53,000 sequences or so, about 3,700 (7%) were called active.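 Rule for the calls: active = gene knockdowns whose robust z-score for IL-1 alpha signal is at least 2 or at most -2, so actives lie on both sides; inactive = the rest.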 Shown is part of a subset that was picked to be rich in actives.

A short description of this test: Components of the Cytosolic LPS Sensing Pathway: Gene Identification via Genome-wide siRNA Screen.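 Note: robust z of the log signal after scaling to non-targeting control siRNA wells of the plate.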 The note with it: RAW264.7 macrophages, IL-1a HTRF, actives lie on both sides, screened at 100 nM (by protocol), cells primed 5 h with Pam3CSK4 first. The essentials:
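Read-out: IL-1a HTRF on supernatant, divided by plate negative-control median ×100, log-transformed and converted to robust z-score. Cells were RAW264.7 given 100 nM siRNA, Pam3CSK4-primed 5 hours, then LipidA-transfected 24 hour.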
As to GCUUUAGGUAUGGUCCUAATT against A430072C10Rik, the z-score was 1.23 (inactive). For GGCAGAACACCUUCUUAGUTT against Dars2, the z-score is -0.425 (inactive). GGUGCGCUUCUAUGUUCCUTT against Ssrp1: the z-score was 2.38 (active). For the sequence GGGCAAUGAAUGACAUUGGTT against Gabrd, the z-score was -0.368 (inactive). Consider GGGAAAAACUCUGUGUGUATT against Coasy, for which the z-score is -0.25 (inactive). Then GUUUUAGGCAACCUUGGGUTT against Olfr1038-ps, with -0.14 (inactive); and GCUGUUUUACCUUAAUCCCTT against Tnfsf18, with 0.601 (inactive). Turning to CGGUUCUGGGAAUUCUUUGTT against Olfr624, the z-score is -2.11 (active). The same measure for GGUGACAUUUGAAAAUGUCTT against Slc25a12: 0.411 (inactive); for GCCUAUACAACCCUAUUGUTT against Kazn: -0.879 (inactive). Turning to “CCGUAAGCUGUCUCUUUGUTT against Pla2g4c”, the z-score is -1.97 (inactive).

As for GCCACGUUCCCUUGAUCAUTT against Mx2, the z-score was 1.4 (inactive). For GCAGCAUCCAACUUCCGCUTT against Ffar2, the z-score is 3.35 (active). The same measure for GCAACUCAACCUCAACCAUTT against Lrrc8e: -0.597 (inactive); for GGAAACCUAUGUCUCAAGATT against Mrps36: -0.332 (inactive). Turning to GGCAGACAGAGGGUAAAAATT against Slc24a1, the z-score is -0.956 (inactive).

Consider “GCGGUUAGCACAAUGUGAATT against Ppp2cb”, for which the z-score was -0.577 (inactive).

GGCCCAAGGAAUAAUCAAGTT against Satb2: the z-score is 2.48 (active).

Turning to GGAUGUCUCCAUGAAGGAATT against Ccnb2, the z-score was -1.12 (inactive).

As for ACUGUUUAAUCACUGUGGUTT against Olfr891, the z-score is -0.994 (inactive).

As for GGCAAUGUUUACAAGUUCCTT against Ralgps1, the z-score was 0.491 (inactive).

Turning to GGAAAAAGCUCAAAGGCGATT against Gap43, the z-score was -0.216 (inactive). Consider GGAGUGCAUGACUCAGCUUTT against Olfr926, for which the z-score was -1.54 (inactive). Take GCAGUUGAGUCCACCUCAATT against Ccdc187: the z-score is 2.18 (active). Then GCUCUUGUAAAUUUGUGAATT against Usp10, with -0.331 (inactive). Consider GGAUAAACAGCUGAAGGUGTT against Ccs, for which the z-score is 0.762 (inactive). Regarding GCUCAUUGCACUAAAAGACTT against Tnnt1, the z-score was -1.92 (inactive). Turning to GUUAGAUGCCCUCAAGUUCTT against Trappc6a, the z-score was -0.857 (inactive). The same measure for GGAGAUGAUGCCGUCAUUCTT against Chaf1b: 1.97 (inactive). Then GGUGAACUUGAGGUCACACTT against Angpt4, with 0.134 (inactive); and GGAGAACCCAUUAAAGAAATT against Amd1, with 0.408 (inactive). The same measure for GGAGAAUCUUCAACACUGGTT against Adprh: -0.951 (inactive). In the case of GGAGAGGCAUCUUUUCCUATT against Arhgap20, the z-score was -0.338 (inactive). Then CGAUGAACACACGUCUUAUTT against Dtl, with 2.05 (active). Then GGCAGCAGAGAACAAGAAATT against Serbp1, with -1.43 (inactive); and GGAUUAAAUGGUGGUGGAGTT against Dnajb6, with -1.1 (inactive). For the sequence GGCCUGUAGUCAAUGGAAATT against Magi2, the z-score was -0.382 (inactive).

With “GAAUCCCUUCGAGUACGACTT against Fxyd2”, the z-score was 3.17 (active). The same measure for GCCCGAUUAAAAUAAAUUGTT against Arih2: 0.636 (inactive); for GCGGUAUGGGAAGCUAAAGTT against Rhbdf1: 0.617 (inactive). Then GGCCAAGUUCCAUAUCACCTT against Eefsec, with 0.46 (inactive); and GCAAAGGACCUAAUUUAUUTT against Ehd4, with 1.13 (inactive). As to GGAGAUGGUUAUGUGGGAUTT against Tgoln2, the z-score was 0.879 (inactive). For GGACCUGUGUGUUCUUUGATT against Amhr2, the z-score was -0.505 (inactive). For the sequence “CCGUGGAACUUAAAUAGUUTT against Pard6g”, the z-score is 2.66 (active).

GCUCACAUUGAGUGGUUGGTT against Ncbp3: the z-score was 0.542 (inactive). Then GGCUUCCACGUAAUUGUCCTT against Six3os1, with 0.649 (inactive). Consider GCUUUUUACAGGAUAUACATT against Zfp644, for which the z-score was -0.143 (inactive).

Take GGGUAGAAUCCAAGAAGCGTT against Hoxb3: the z-score is -2.08 (active).

As to GGGAUUUAAAGCCAACUUGTT against Sfpq, the z-score is 0.62 (inactive).

For the sequence GCCAUGCUAAUCAAGACGGTT against Gtf2ird2, the z-score is -0.99 (inactive). For the sequence GGUGUCUUUGCUCAGCUCATT against Lrfn4, the z-score was -2.93 (active).

Regarding GCCCUUCGUGAUGAAGAAUTT against B4galt3, the z-score is 0.829 (inactive). The same measure for GGCAUGAAUACAUCACAGCTT against Vmn1r220: -0.808 (inactive); for GCCAUUAAGAUCGCUUACUTT against Selenop: -0.432 (inactive). Then GCACAUUUAUCCCGGUGUATT against Pnpla2, with -2.01 (active). The same measure for GGCAAAUUAUUAGUACAGUTT against Gabpa: 1.41 (inactive). In the case of GGUGGAACCCAAUGACACCTT against Cers5, the z-score was 1.21 (inactive). Then GGAUAGAUUUUAGGUAUUGTT against Htr5b, with -0.475 (inactive); and GCUUGACCCUACACUACAGTT against Olfr1121, with 2.47 (active); and GGUUCCUCACAAGCAUUCUTT against Olfr818, with 0.276 (inactive). The same measure for GCUGGACACGGAAGGUAUATT against Igsf8: -0.595 (inactive); for CCAGCUAAACUCUGUAAAATT against Zfp639: -0.113 (inactive); for CGUUUGAAUAAUUCAGAGUTT against Armcx2: -0.152 (inactive). Then UCUGUGGACCAGGAUUUGGTT against Pcsk1n, with -2.8 (active).

For GGUAGAAGAGUCUGAUCAUTT against Sfrp1, the z-score was -0.0589 (inactive). The same measure for GGAGACAACCUGUACUCAGTT against Zfp352: -3.18 (active); for GGAGAACUUCCUAUACUAUTT against Apobec2: 0.448 (inactive). In the case of GCGAUGAUGUGCUUAUGUCTT against Zfp341, the z-score is 0.735 (inactive). Then CCUUAUAAUUGACACUGAUTT against Toe1, with 0.312 (inactive). As to CCAAAUAUCCGGCCAUGACTT against Lgals6, the z-score was -0.877 (inactive). The same measure for CCGGCAGACCUGUGACAUUTT against Rgs14: 0.0166 (inactive); for GGGACUAUUCCUCCAGAGUTT against Cast: -0.439 (inactive). In the case of GCGUGUUGAAUUGAGGAAGTT against Galnt11, the z-score was 4.15 (active).

Turning to GUUUCCAUAUCCUUUAAGUTT against Lilr4b, the z-score was 1.23 (inactive). Consider CCGUGACGAGCUUGUGGUUTT against Ap3b2, for which the z-score is 0.788 (inactive). Then GGGAUAUGUGACUAUGUUATT against Slc5a7, with -0.138 (inactive); and GGCACUGUUCUCAUCUGUGTT against Olfr736, with -2.41 (active); and GGAGACUUAGAAAAAGACUTT against Olfr1426, with 1.17 (inactive).

With GGUCAUGACAGGAUACCCATT against Fam163b, the z-score is -1.99 (inactive). Then CCUCAAACUAACCACUCACTT against Olfr1045, with -1.13 (inactive).

Take GGUACUGCUAUGAGAAACUTT against Adam22: the z-score is 0.224 (inactive). Then CGCGGUGUUCGACAUCUUGTT against Noc4l, with 2.12 (active); and GCGGGCCAUGACAAUUACUTT against Slc45a1, with 0.566 (inactive); and GGAGACUGUCAUGGCUGUGTT against Olfr397, with -1.84 (inactive).

Consider GGAGCUUCUUUUCCCUCUATT against Gcgr, for which the z-score is -0.684 (inactive). Then GGAAAAAAAGGUAGCUGGATT against Tspyl4, with 2.82 (active). Take AUCUCUCCUGUUCUAACACTT against Olfr26: the z-score was -0.242 (inactive). Then GCCCAAAAAUACUGGAUAUTT against Atp6ap2, with -2 (inactive). Then “GGAAAUAUGGCAAGAAUUUTT against Rgs7”, with 0.781 (inactive).

Consider GGAGUGACAAAAGAAAUAATT against Nudt12, for which the z-score is 0.489 (inactive).

With GGGCCUUGUUUUAGGAAUUTT against Lap3, the z-score was 2.2 (active). Then CGAAAAAAAUCCAAGUCAATT against Akap12, with -0.28 (inactive); and CCAUAGUUGAUGGAAGAUATT against Shld2, with -0.847 (inactive); and GGUUGGUAGGAUGGACAAGTT against Rab11b, with 2.45 (active).

Regarding GGGUGUCUUCAACAAGUACTT against Dnttip1, the z-score is -1.71 (inactive). For GGUCUACUUUUACGUCUCCTT against Nfatc4, the z-score is -0.339 (inactive). As for GGACCUACUACGUAAACCATT against Nedd4, the z-score was 0.434 (inactive). On to “GGUAUAAGUUGGCAAGAUCTT against Cry2”, for which the z-score was 0.849 (inactive). As to “GCAGGUAAGUUAAAUGAUGTT against Ccdc148”, the z-score was 0.961 (inactive).

Take GCUACAAUUGGCCUUAUCUTT against Stpg2: the z-score was -3.03 (active). In the case of GCAUAUACUUGAUUACCGUTT against Olfr830, the z-score was -0.391 (inactive). Take GCCAACAUGUAUCAAAGCUTT against Rpgr: the z-score was -1.11 (inactive). Turning to CCGGAAGCUAUUGACCAUUTT against Tmem11, the z-score is 3.21 (active).

On to GGAAGAUGAGAAAAUUCCATT against Ccni, for which the z-score was -0.44 (inactive). Then GGAUCAGAGAAGGAAAAAATT against Hspa12a, with -1.98 (inactive); and GGUUCUUUCCAAACAAGAGTT against Evc, with 1.1 (inactive).

The values are drawn from PubChem BioAssay AID1508600 (Functional Genomics Laboratory (NCATS/FGL), 2020).
